“And” between values parts separate entries of the source, which are not always exact repeats. Equal values may be shown once. Results filed as inconclusive are left out. Values without a mark were called inactive. The source made the active and inactive calls. Calls follow the shape of the dose curve; as a rule, active = well fitted cell-killing curve with a large enough effect in the repeat runs; inconclusive = weak or mixed curves, or effect the other way; inactive = flat fitted curve, though single readings scatter.
test: qHTS RealTime-Glo MT Cell Viability Assay in HEK293 cells - 40 hour (AID 1224874); conditions: RealTime-Glo luminescence; max response: active compounds read low; also: nearly all actives have a fitted effect of over 50% in size
Text: U.S. Tox21 Program National Center for Advancing Translational Sciences [NCATS] NIH Chemical Genomics Center [NCGC] U.S. Environmental Protection Agency [EPA] National Institutes of Environmental Health Sciences [NIEHS] National Toxicology Program [NTP] U.S. Food and Drug Administration [FDA] Tox21 Assay Overview: Measure of cell viability is critical in the cell-base assay. Analysis of cell viability is necessary for the characterization of cell responses to cytotoxic drugs and environmental stress. A RealTime-Glo MT Cell Viability Assay to monitor cell viability in real time of continues cell culture during 40 hours of compound treatment was used to screen Tox21 10K library compounds in Hek293 cells. The RealTime-Glo MT Cell Viability Assay is a nonlytic, homogeneous, bioluminescent method to measure cell viability in real time using a simple, plate-based method. The assay involves adding NanoLuc luciferase and a cell-permeant prosubstrate to cells in culture. Viable cells reduce the proprietary prosubstrate to generate a substrate for NanoLuc luciferase. This substrate diffuses from cells into the surrounding culture medium, where it is rapidly used by the NanoLuc Enzyme to produce a luminescent signal. The signal correlates with the number of viable cells, making the assay well suited for cytotoxicity studies.
Tox21 Assay Protocol Summary: The mixture of Hek293 cell suspension and reagents were dispensed at 600cells/6 ul/well in 1536-well tissue culture treated black solid bottom plates using a Multidrop dispenser. After the assay plates were incubated at a 37 C/5% CO2 incubator for 5 hours, 23 nL of compounds dissolved in DMSO, positive and negative controls was transferred to the assay plate by a pintool work station. The plates were incubated at 37 C for 40 hours. The luminescence intensity were measured at 0h, 8h, 16h, 24h, 32h and 40h time points using ViewLux plate reader during compound treatment.
% is scaled to controls: 0 for no effect and ±100 for the full control effect; potency is read from the fitted curve at half-maximal effect.

Row | SMILES | max response | Potency
1 | Cc1cccc(C)c1NC(=O)C(C)N (stereo not given) | 4.07% | –
2 | CC(C)(C)c1ccc(O)c(O)c1 | – | 20.2 µM (active) and 36 µM (active)
3 | OC1CCCCC1c1ccccc1 (stereo not given) | 3.62% | –
4 | Nc1cc(=O)[nH]c(N)n1 | 0.787% | –
5 | COc1ccc2c(c1)CCCC2=O | 0.353% | –
6 | C=CCS(=O)(=O)O | 0.443% | –
7 | NC(=O)c1ccc([N+](=O)[O-])cc1 | 2.32% | –
8 | NC(CSCC(=O)O)C(=O)O (stereo not given) | 7.24% | –
9 | COc1ccc2c(c1)c(CC(=O)OCC(=O)O)c(C)n2C(=O)c1ccc(Cl)cc1 | 5.11% | –
10 | COC(=O)CC(C)=O | 11.5% | –
11 | CC(C)(c1ccc(O)cc1)c1ccc(O)cc1 | – | 48 µM (active)
12 | CCSC(=O)N(CC(C)C)CC(C)C | 5.8% | –
13 | Cn1cc(S(C)=O)c(=O)c2ccc(F)cc21 (stereo not given) | -13.8% | –
14 | O=c1n(CCO)c(=O)n(CCO)c(=O)n1CCO | -3.8% and 5.95% | –
15 | Nc1ccc(S(=O)(=O)Nc2ccnn2-c2ccccc2)cc1 | 3.19% | –
16 | O=C(O)CCCl | 13% | –
17 | CCCCCCCCCCCC | 0.33% | –
18 | CN(C)CCCNCCCN(C)C | 5.75% | –
19 | C[C@](N)(Cc1ccc(O)cc1)C(=O)O | 0.763% | –
20 | O=C1CCCN1C1CCCCC1 | 6.98% | –

Row | SMILES | max response | Potency
21 | N[C@H](C(=O)O)c1ccc(O)cc1 | 2.28% | –
22 | CC(=O)CC(C)C | 14.5% | –
23 | CCC(=O)OC(C)c1ccccc1 (stereo not given) | -2.17% | –
24 | COc1ccccc1OCC(O)CN1CCN(CC(=O)Nc2c(C)cccc2C)CC1 (stereo not given) | -12.4% | –
25 | OC[C@]1(O)OC[C@@H](O)[C@H](O)[C@@H]1O | 0.06% and 3.11% | –
26 | FC(F)OC(Cl)C(F)(F)F (stereo not given) | 5.59% | –
27 | O=C(O)CN(CCOCCOCCN(CC(=O)O)CC(=O)O)CC(=O)O | 6.77% | –
28 | COC(=O)C1=C(C)NC(C)=C(C(=O)OC)C1c1ccccc1[N+](=O)[O-] | -16.8% | –
29 | CCN(Cc1ccncc1)C(=O)C(CO)c1ccccc1 (stereo not given) | 5.99% | –
30 | COc1c(N2C[C@@H]3CCCN[C@@H]3C2)c(F)cc2c(=O)c(C(=O)O)cn(C3CC3)c12 | -3.41% | –
31 | CCN(CC)CCOCCOC(=O)C1(c2ccccc2)CCCC1 | -9.14% | –
32 | O=C(O)CNC(=O)c1ccc([N+](=O)[O-])cc1 | -0.136% | –
33 | CCC=O | 5.02% | –
34 | CCn1ccnc1CC1COc2ccccc2O1 (stereo not given) | -26.6% | –
35 | O=c1[nH]c(=O)n([C@H]2C[C@H](O)[C@@H](CO)O2)cc1I | 5.93% | –
36 | CC(C)CCCC(C)N (stereo not given) | 5.83% | –
37 | COC(=O)[C@@H](N)Cc1ccc(O)c(O)c1 | 2.16% | –
38 | CCOC(=O)CC(C)=O | 14.1% | –
39 | CC(=O)OCC(CCn1cnc2cnc(N)nc21)COC(C)=O | -0.0813% | –
40 | Cc1c(NC(C)C)c(=O)n(-c2ccccc2)n1C | 2.55% | –
